PubChem BioAssay (NCI)
This is part of a sample that, as a whole, favours compounds with a hit. Of some 83,000 tested, about 20% had one in any assay.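 Plates (96-well) were seeded with cells, treated with compound at one concentration, and incubated for 48 hours before percent growth was determined.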 Calls of active or inactive are those of the source. How the source made its calls: active means growth percent below 10; inactive means the rest.

Columns and labels:
Test in all cases: NCI-60 one-dose screen, 48 h (100 = growth as untreated, 0 = no growth, -100 = all killed)
[1] = system: SK-MEL-2 melanoma; conditions: 10 µM unless noted
[2] = system: SN12C renal; conditions: 10 µM unless noted
[3] = system: UO-31 renal; conditions: 10 µM unless noted
[4] = system: TK-10 renal; conditions: 10 µM unless noted
[5] = system: ACHN renal; conditions: 10 µM unless noted
[6] = system: A498 renal; conditions: 10 µM unless noted
[7] = system: CCRF-CEM leukemia; conditions: 10 µM unless noted
[8] = system: MOLT-4 leukemia; conditions: 10 µM unless noted
[9] = system: SR leukemia; conditions: 10 µM unless noted
[10] = system: RPMI-8226 leukemia; conditions: 10 µM unless noted
[11] = system: OVCAR-8 ovarian; conditions: 10 µM unless noted
[12] = system: OVCAR-5 ovarian; conditions: 10 µM unless noted
[13] = system: OVCAR-4 ovarian; conditions: 10 µM unless noted
[14] = system: SK-OV-3 ovarian; conditions: 10 µM unless noted
[15] = system: IGROV1 ovarian; conditions: 10 µM unless noted
[16] = system: OVCAR-3 ovarian; conditions: 10 µM unless noted
[17] = system: HS 578T breast; conditions: 10 µM
[18] = system: NCI/ADR-RES ovarian; conditions: 10 µM unless noted
[19] = system: CAKI-1 renal; conditions: 10 µM unless noted

Measured: growth

COc1ccc(-c2[nH]nc(N)c2-c2cc(OC)c(OC)c(OC)c2)cc1
active: [6] -8.24% | [7] -5.92% | [8] -2.96% | [9] -23.7% | [10] -8.96% | [11] 7.81% | [14] 4.97% | [15] 1.08% | [16] -28.3% | [18] -9.45%
inactive: [1] 42.5% | [2] 33% | [3] 20.4% | [4] 34.9% | [5] 25.5% | [12] 38.8% | [13] 64.2% | [17] 25.6%

CSC1=NC(=Nc2c(C)cccc2C)C2(CCC(C(C)(C)C)CC2)N1c1ccc(Cl)cc1 (configuration not stated)
inactive: [1] 49.9% | [2] 42.1% | [3] 34.8% | [4] 61.3% | [5] 34.5% | [6] 71.5% | [7] 36.9% | [8] 23.5% | [9] 26% | [10] 51.5% | [11] 31.6% | [12] 72.1% | [13] 60% | [14] 57.6% | [15] 55.4% | [16] 55.3% | [17] 65.9%

CC1=C(C(=O)Nc2ccc(F)cc2)C(c2ccccc2)C2=C(CC(C)(C)CC2=O)N1 (configuration not stated)
inactive: [1] 89.4% | [2] 70.1% | [3] 60.1% | [4] 104% | [5] 82.7% | [6] 47.1% | [7] 62.3% | [8] 62.9% | [10] 41.3% | [11] 73.3% | [12] 90.7% | [13] 58.7% | [14] 97.2% | [15] 84.3% | [16] 70% | [17] 82.5% | [18] 79.7%

COS(=O)(=O)CCN(CCOS(C)(=O)=O)S(C)(=O)=O
inactive: [1] 78.9% | [2] 98.1% | [3] 86.7% | [4] 96.7% | [5] 92.9% | [19] 96.8% | [6] 115% | [8] 90.5% | [9] 95.5% | [10] 99.8% | [11] 94.9% | [12] 101% | [13] 107% | [14] 104% | [15] 105% | [16] 105% | [18] 105%

CCOC(=O)c1sc2nc(-c3cc4ccccc4o3)cc(-c3ccc(Cl)cc3)c2c1N
inactive: [1] 83.8% | [2] 82.4% | [3] 87.2% | [4] 145% | [5] 80.9% | [6] 98.2% | [7] 84% | [8] 99.3% | [9] 71.6% | [10] 42.4% | [11] 112% | [12] 112% | [13] 101% | [14] 104% | [15] 81.2% | [16] 103% | [17] 91.9% | [18] 112%

Nc1c(C(=O)Nc2cccc(Cl)c2)sc2ncc(Br)cc12
active: [13] 9.2%
inactive: [1] 89.6% | [2] 82% | [3] 62.2% | [4] 57.9% | [5] 11.4% | [19] 90.6% | [6] 96.5% | [8] 87.4% | [9] 71.7% | [10] 71.3% | [11] 87.1% | [14] 61% | [15] 70% | [16] 54.5%

COc1ccc(/C=C/C(=O)c2ccc(NC(=O)CSc3nnc(-c4ccc(OC)cc4)n3-c3ccccc3)cc2)cc1
inactive: [1] 95.5% | [2] 96.5% | [3] 79.3% | [4] 109% | [5] 106% | [6] 109% | [7] 95% | [8] 88% | [10] 77.5% | [11] 92.2% | [12] 108% | [13] 100% | [14] 100% | [15] 111% | [16] 103% | [17] 91.2% | [18] 102%

N=C(N)c1ccc(-c2ccc(-c3cc(Cl)cc(Cl)c3)o2)nc1
active: [1] -71.8% | [2] -79.9% | [3] -76.6% | [4] -88.5% | [5] -90.6% | [7] -37.9% | [8] -55.1% | [9] -27.4% | [10] -45.2% | [11] -49.4% | [12] -62.3% | [13] -57.7% | [14] -86.5% | [15] -41.3% | [16] -95.2% | [18] -29.8%
inactive: [6] 61.8% | [17] 83.4%

CC(C)COC(=O)NC(C)(C)C
inactive: [1] 93.1% | [2] 110% | [3] 95.6% | [4] 104% | [5] 104% | [19] 96.4% | [6] 120% | [8] 85.4% | [9] 91.5% | [10] 103% | [11] 103% | [12] 97.9% | [13] 106% | [14] 103% | [15] 107% | [16] 105% | [18] 106%

CCOP(=O)(O)OP(=O)(O)OCC
inactive: [1] 128% | [2] 105% | [3] 91.9% | [4] 103% | [5] 97.6% | [19] 94.3% | [6] 110% | [8] 87.1% | [9] 91.2% | [10] 95.8% | [11] 119% | [12] 96.9% | [13] 105% | [14] 97.3% | [15] 97.3% | [16] 105% | [18] 105%

Cc1cc(N=Nc2ccc(-c3ccc(N=Nc4ccc(O)c(C(=O)O)c4)cc3)cc2)c(N)c(N=Nc2ccc(C(=O)O)cc2)c1N
inactive: [1] 91.8% | [2] 91% | [3] 76.9% | [4] 134% | [5] 80.3% | [19] 86% | [6] 101% | [8] 90.1% | [9] 75.9% | [10] 67.1% | [11] 90.8% | [12] 100% | [13] 97.1% | [14] 103% | [15] 83.3% | [16] 93.1% | [18] 97.7%

Fc1ccc2nc(-c3ccc(-c4noc(-c5ccc(Cl)cc5)n4)cc3)[nH]c2c1
inactive: [1] 105% | [2] 110% | [3] 83.9% | [4] 115% | [5] 110% | [19] 102% | [6] 81% | [8] 89.8% | [9] 95.6% | [10] 106% | [11] 108% | [13] 114% | [14] 113% | [15] 115% | [16] 105% | [17] 108% | [18] 100%

COc1cc2nccc(Oc3ccc(NC(=O)C4(C(=O)Nc5ccc(F)cc5)CC4)cc3)c2cc1OC(=O)c1ccc(N)cc1
inactive: [1] 31.3% | [2] 27.6% | [4] 72.2% | [5] 39.5% | [6] 64% | [7] 27.8% | [10] 10.4% | [11] 51.9% | [12] 31% | [13] 51.7% | [14] 69.6% | [15] 60.7% | [16] 47.5% | [18] 35.5%
active: [3] 9.18% | [8] 3.73% | [9] 9.85% | [17] -16.9%

CCC(=O)NC(O)C(Cl)(Cl)C(C)Cl (configuration not stated)
inactive: [1] 106% | [2] 98.8% | [3] 91.5% | [4] 112% | [5] 100% | [6] 107% | [8] 108% | [9] 105% | [10] 105% | [11] 98.1% | [12] 105% | [13] 109% | [14] 107% | [15] 99.6% | [16] 105% | [18] 96.3%

Brc1cccc(-n2ncc3c(Nc4ccc(-c5nnc(-c6ccccc6)o5)cc4)ncnc32)c1
inactive: [1] 115% | [2] 97.8% | [3] 75.9% | [4] 120% | [5] 96.7% | [19] 90.4% | [6] 109% | [8] 108% | [9] 119% | [10] 117% | [11] 97.8% | [12] 104% | [13] 107% | [14] 110% | [15] 112% | [16] 99.6% | [17] 110% | [18] 98.6%

O=C1C2=C(C(=O)c3c(O)ccc(O)c31)N(c1ccc(N3CCOCC3)nc1)Cc1ccccc1O2
active: [1] -42.1% | [2] -85.2% | [3] -100% | [4] -98.7% | [5] -100% | [6] -50.1% | [7] -10.1% | [8] -24.4% | [10] -20.6% | [11] -10.6% | [12] -45.2% | [13] -97.8% | [15] -70.5% | [16] -97.3% | [18] 5.43%
inactive: [14] 15.2% | [17] 27.5%

C=CC[C@]1(O)CC[C@H]2[C@@H]3CCc4cc(O)ccc4[C@H]3CC[C@@]21C
inactive: [1] 90.6% | [2] 96.1% | [3] 85.7% | [4] 107% | [5] 94.5% | [19] 103% | [6] 97.2% | [8] 62% | [9] 38.4% | [10] 86.5% | [11] 94.9% | [12] 98.5% | [13] 94.3% | [14] 107% | [15] 109% | [16] 102% | [18] 87.5%

CCCCC(CCc1ccccn1)C(=O)c1ccccc1 (configuration not stated)
inactive: [1] 116% | [2] 122% | [3] 79.7% | [4] 127% | [5] 116% | [19] 99.5% | [6] 105% | [8] 112% | [10] 106% | [12] 109% | [13] 110% | [14] 110% | [15] 101% | [16] 116% | [17] 112% | [18] 104%
